Rows were chosen to be rich in hits. Some 0.81% of all compounds tested hit in one or more screens of this group.
NCOA2 inhibitor – human SRC2 (NCOA2) inhibition; Q15596; HEK293 GAL4-SRC2 luciferase reporter, luminescence; inhibition, % at 9 µM; 370,000 tested, 0.17% active; AID 651957;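 active means inhibition above the mean inhibition of all tested compounds plus 3 SD, set per campaign, cut at about 52% in these data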;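 further: 0% = DMSO treated cells and 100% = cells given Gossypol at 36 µM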
SRC1 inh – human NCOA1 inhibition; Q15788; HEK293 GAL4-SRC1 luciferase reporter, luminescence; inhibition, % at 3.6 µM; 360,000 tested, 0.12% active; AID 588354;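 active means inhibition above the campaign mean plus 3 SD, with each screening campaign given its own cutoff, cut at about 60% in these data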;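 further: 0% = DMSO treated cells and 100% = gossypol at 36 µM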
COUP-TFII inh – NR2F2 (human) inhibition, primary screen; HEK293T NGFI-A luciferase reporter, luminescence; inhibition, % at 8.6 µM; 370,000 tested, 0.7% active; AID 686940;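 active means inhibition above a per-plate cutoff, mean inhibition of test wells between control levels plus 3 SD, cut at about 38% in these data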;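 further: cells cotransfected with COUP-TFII expression vector driving the NGFI-A reporter; 0% = median of COUP-TF2 test wells and 100% = reporter-only cells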
LRH-1 inv ag – suppresses constitutive activity of human LRH-1; AID 602396; 360,000 tested, 0.13% active; O00482; inhibition, % at 3.6 µM; HEK293T StAR-luciferase reporter, LRH-1 transfected, 24 h;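 active means inhibition above the mean inhibition of all tested compounds plus 3 SD, cut at about 73% in these data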;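 further: 0% = DMSO wells and 100% = reporter-only cells lacking LRH-1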
NCOA3 inh – inhibits human SRC3 coactivator. AID 588352. 360,000 tested, 0.17% active. inhibition, % at 3.6 µM. HEK293 GAL4-SRC3 luciferase reporter, luminescence. Q9Y6Q9;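 active means inhibition above a per-campaign cutoff, the mean of all compounds plus 3 SD, cut at about 60% in these data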;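 further: 0% = DMSO-treated cells and 100% = gossypol-treated cells at 36 µM; higher means less SRC3-driven luciferase light from the GAL4 reporter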
Gal4-VP16 ctr – inhibits VP16 reporter, flagging COUP-TFII antagonist hits; shares compounds with COUP-TFII inh; HEK293 Gal4-VP16 luciferase reporter, luminescence; inhibition, % at 8.5 µM; 2,500 tested, 25% active; in the data active means inhibition above about 13%
NR2F2 inh conf – confirmation of human COUP-TFII (NR2F2) inhibitors. shares compounds with COUP-TFII inh. HEK293 NGFI-A luciferase reporter, luminescence. inhibition, % at 8.5 µM. 2,500 tested, 45% active;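 active means mean inhibition over three repeats above a set limit taken from the earlier primary screen, cut at about 38% in these data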;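 further: 100% = cells given the luciferase reporter alone without the COUP-TF2 vector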
* marks the source's active call; other numbers are inactive results; . = no result shown.

SMILES | NCOA2 inhibitor | SRC1 inh | COUP-TFII inh | LRH-1 inv ag | NCOA3 inh | Gal4-VP16 ctr | NR2F2 inh conf
CN(C)c1ccc(C=Cc2nccc3ccccc23)cc1 | 5 | -83 | 3 | -74 | -75 | . | .
O=c1oc2ccccc2cc1-c1ccc(O)cc1 | -14 | -86 | -54 | -45 | -95 | . | .
O=C(NO)c1ccc(OC(F)F)cc1 | 17 | 18 | 45* | 5 | 9 | -11 | 36
Cc1cc(N=Cc2c(O)n(-c3ccc4c(c3)OCO4)c(=O)c3ccccc23)ccn1 | 11 | -21 | 6 | -6 | 20 | . | .
CCOc1ccc(-c2csc(Cn3c(CN4CCN(C)CC4)nc4ccccc4c3=O)n2)cc1 | 16 | -9 | 39* | -29 | 17 | -11 | 7
COc1ccccc1Nc1nnc(SCc2cc(=O)n3ccsc3n2)s1 | -14 | -44 | -2 | -14 | -15 | . | .
COc1ccc(/C=C2/CSC/C(=C/c3ccc(OC)c(OC)c3)C2=O)cc1OC | -10 | -23 | 73* | 64 | -5 | 57* | 97*
CCCC[C@@H]1C=C(C(=O)O)[C@H](c2ccc3c(c2)OCO3)N1S(=O)(=O)c1ccc(C)cc1 | 3 | -2 | 2 | 4 | 8 | . | .
Cc1nn(C)c(C)c1CNC(=O)c1nn2c(c1Cl)NC(c1cccs1)CC2C(F)(F)F (centres undefined) | 9 | 7 | 40* | 19 | 12 | -5 | 11
Cc1noc(C)c1CSc1nc2ccccc2[nH]1 | -19 | 2 | -13 | 19 | -7 | . | .
CC1C(=O)N(Cc2ccccc2F)c2ccccc2N1C(=O)c1c(F)cccc1F (centres undefined) | 11 | 11 | 47* | -11 | 16 | -5 | 18
CCn1c(N)nc2c1c(=O)n(C)c(=O)n2C | 5 | 3 | 1 | 23 | -26 | . | .
CCc1ccccc1NC(=O)CCS(=O)(=O)c1ccc(OC)cc1 | -13 | -12 | 12 | 15 | -5 | . | .
COc1ccc(NS(=O)(=O)c2cccc(NC(=O)c3ccc(Cl)nc3)c2)cc1 | 7 | 23 | 75* | 49 | 10 | 3 | 66*
O=C(CCCc1nc(-c2ccccc2)no1)NC1CCCC1 | 10 | -17 | -4 | 3 | 7 | . | .
COC1CC(C)C(OC)c2cc(O)cc(c2O)NC(=O)C(C)=CC=CC(C)C(OC(N)=O)C(C)=CC(C)C1OC (centres undefined) | 11 | 34 | -23 | 23 | 55 | . | .
COC(=O)[C@@H]1CC[C@@](C)(c2ccc(OC)cc2)C1(C)C | 2 | 3 | 20 | -1 | -2 | . | .
CCCCNC1=CC(=O)C(=O)c2ccccc21 | -14 | 14 | 12 | 36 | 13 | . | .
COc1ccc(-c2ccc(C#N)c(SCC(=O)Nc3sc4c(c3C#N)CCC4)n2)cc1OC | -15 | -11 | 11 | -10 | 8 | . | .
COc1ccc(C(C(=O)NC2CCCC2)n2c(Cc3cc(F)cc(F)c3)nc3ccccc32)cc1 (centres undefined) | 12 | . | 10 | 19 | . | . | .
CCC1CCCCN1C(=O)c1cc(COc2ccc3ncccc3c2)on1 (centres undefined) | 10 | 20 | 72* | 43 | 24 | 6 | 66*
O=C(CSc1nc2nc(-c3cccs3)cc(C(F)(F)F)c2c(=O)[nH]1)C(F)(F)F | 34 | 17 | 38* | -13 | 17 | -3 | 36
CCN(CC)S(=O)(=O)c1cc(NC(=O)C(=O)c2c(-c3ccccc3)cc3ccccn23)ccc1C | 8 | 1 | 39* | 5 | -2 | 12 | 18
Cc1ncccc1C(=O)N1CCCC(c2cc(C(=O)Nc3ccc(C(C)(C)C)cc3)no2)C1 (centres undefined) | 6 | -1 | 40* | 19 | -3 | -11 | -5
CC1CC(C)C(=NNC(N)=O)C(C(O)CC2CCC(=O)NC2=O)C1 (centres undefined) | 58* | 75* | 82* | 99* | 74* | -12 | 20
Cc1nc2ccccc2c2c1CC(C(C)(Cl)Br)O2 (centres undefined) | 35 | 17 | 54* | 24 | 23 | 6 | 56*
c1ccc(-c2cc(CSc3nc4ccccc4[nH]3)on2)cc1 | -13 | 0 | 40* | -5 | 22 | -7 | 14
COc1cccc(-c2nnc3n2N=C(C(C)(C)C)CS3)c1 | 73* | 67* | 45* | 46 | 66* | 27* | 41*
COc1ccc(NS(=O)(=O)c2ccc(NC(C)=O)cc2)c(OC)c1 | -6 | 21 | -14 | -6 | -3 | . | .
Cc1csc(SCC(=O)c2cc(C)n(Cc3cccs3)c2C)n1 | 36 | 29 | 67* | 28 | 43 | 37* | 80*
